Measured values: PubChem BioAssay (EPA / NIEHS)
Records with an inconclusive call do not appear. Some structures have more than one record in an assay (separate samples or runs), and their calls can disagree. Activity calls are given as the source filed them. How the source made its calls, unless noted: active means hit-call score of the fitted dose curve at least 0.9, where 1 is the maximum; inactive means score below 0.9.

Legend:
[1] = read-out: Collagen I, COL1A1 (gene 1277); assay: BSK_MyoF_CollagenI: BioMAP Diversity Plus: MyoF Assay for Collagen I Biomarker Activity (AID 2284238); settings: primary human lung fibroblasts
Outline: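 Multiplexed primary human lung fibroblast system; Collagen I measured by ELISA at 24 h post-dose. Increases are referenced to DMSO.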

[2] = read-out: Collagen III, COL3A1 (gene 1281); assay: BSK_MyoF_CollagenIII: BioMAP Diversity Plus: MyoF Assay for Collagen III Biomarker Activity (AID 2284239); settings: primary human lung fibroblasts
Outline: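 Compounds are added to primary human lung fibroblasts and left for 24 hours. Collagen III is then quantified by ELISA. Analysis takes DMSO as baseline and fits increases in signal.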

[3] = read-out: Interleukin 17F (IL17F), IL17F (gene 112744); assay: BSK_BT_xIL17F: BioMAP Diversity Plus: BT Assay for Interleukin 17F (IL17F) Biomarker Activity (AID 2284243); settings: primary human B cells with PBMC
Outline: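 Measures secreted IL-17F from a human B cell plus PBMC co-culture at 24 h post-dose by Luminex xMAP, with DMSO defining baseline activity.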

[4] = read-out: Actin alpha 1 (ACTA1), ACTA1 (gene 58); assay: BSK_MyoF_ACTA1: BioMAP Diversity Plus: MyoF Assay for Actin alpha 1 (ACTA1) Biomarker Activity (AID 2284244); settings: primary human lung fibroblasts
Outline: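 Lung fibroblasts, human primary, 24 h compound exposure → a-SMA ELISA. Positive-direction fit vs DMSO control.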

[5] = read-out: Interleukin 2 (IL2), IL2 (gene 3558); assay: BSK_BT_xIL2: BioMAP Diversity Plus: BT Assay for Interleukin 2 (IL2) Biomarker Activity (AID 2284245); settings: primary human B cells with PBMC
Outline: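 B cell + PBMC co-culture (human primary), compound added, 24 h incubation; secreted IL-2 measured multiplexed on Luminex xMAP; gain-of-signal fit vs DMSO.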

[6] = read-out: Basic fibroblast growth factor (bFGF), FGF2 (gene 2247); assay: BSK_MyoF_bFGF: BioMAP Diversity Plus: MyoF Assay for Basic fibroblast growth factor (bFGF) Biomarker Activity (AID 2284246); settings: primary human lung fibroblasts
Outline: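 ELISA-measured bFGF level serves as the read-out, taken 24 h after chemical dosing of human lung fibroblasts. Values represent signal gain over the DMSO negative control.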

[7] = read-out: Collagen IV, COL4A1 (gene 1282); assay: BSK_MyoF_CollagenIV: BioMAP Diversity Plus: MyoF Assay for Collagen IV Biomarker Activity (AID 2284247); settings: primary human lung fibroblasts
Outline: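 Steps: dose human lung fibroblasts; culture 24 h; quantify Collagen IV by ELISA; fit increase versus DMSO control. Parallel SRB total-protein staining (0.1% SRB after 10% TCA fixation, 560 nm) tracks overt cytotoxicity.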

[8] = read-out: Monokine induced gamma interferon (MIG), CXCL9 (gene 4283); assay: BSK_KF3CT_MIG: BioMAP Diversity Plus: KF3CT Assay for Monokine induced gamma interferon (MIG) Biomarker Activity (AID 2284248); settings: primary human keratinocytes with fibroblasts
Outline: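 The assay uses a co-culture of human keratinocytes and foreskin fibroblasts. Measurement occurs 24 hours after dosing, with MIG detected by ELISA and the DMSO control as baseline.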

[9] = read-out: Vascular cell adhesion molecule 1 (VCAM1), VCAM1 (gene 7412); assay: BSK_BF4T_VCAM1: BioMAP Diversity Plus: BF4T Assay for Vascular cell adhesion molecule 1 (VCAM1) Biomarker Activity (AID 2284249); settings: primary human bronchial epithelial cells with fibroblasts
Outline: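 Human bronchial epithelial cell and dermal fibroblast co-culture exposed 24 h. VCAM-1 measured by ELISA; parallel SRB total-protein staining for cytotoxicity. Fitted in positive direction relative to DMSO.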

[10] = read-out: Collagen I, COL1A1 (gene 1277); assay: BSK_hDFCGF_CollagenI: BioMAP Diversity Plus: hDFCGF Assay for Collagen I Biomarker Activity (AID 2284250); settings: primary human foreskin fibroblasts
Outline: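 Human skin primary fibroblasts dosed with test chemical, harvested at 24 h, Collagen I quantified by ELISA; parallel SRB staining (0.1% SRB after 10% TCA fixation, 560 nm) tracked cytotoxicity.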

[11] = read-out: Interferon-inducible T-cell alpha chemoattractant (ITAC), CXCL11 (gene 6373); assay: BSK_hDFCGF_ITAC: BioMAP Diversity Plus: hDFCGF Assay for Interferon-inducible T-cell alpha chemoattractant (ITAC) Biomarker Activity (AID 2284251); settings: primary human foreskin fibroblasts
Outline: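 ELISA readout of I-TAC after 24 h chemical exposure; human dermal foreskin fibroblast primary cells. Positive-direction fitting vs DMSO baseline. Parallel SRB total-protein staining (0.1% SRB after 10% TCA fixation, 560 nm) flags cytotoxicity.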

[12] = read-out: Plasminogen activator inhibitor-1 (PAI1), SERPINE1 (gene 5054); assay: BSK_KF3CT_PAI1: BioMAP Diversity Plus: KF3CT Assay for Plasminogen activator inhibitor-1 (PAI1) Biomarker Activity (AID 2284252); settings: primary human keratinocytes with fibroblasts
Outline: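 ELISA read-out of PAI-1 taken 24 h after chemical treatment of a human skin primary co-culture of keratinocytes and foreskin fibroblasts. Increases over DMSO-treated wells defined activity.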

[13] = read-out: Monocyte Chemoattractant Protein-1 (MCP1), CCL2 (gene 6347); assay: BSK_IMphg_MCP1: BioMAP Diversity Plus: IMphg Assay for Monocyte Chemoattractant Protein-1 (MCP1) Biomarker Activity (AID 2284253); settings: primary human endothelial cells with macrophages
Outline: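 Human venular endothelial cells co-cultured with macrophages; MCP-1 measured by ELISA 24 hours post-dose and fitted against DMSO. Cytotoxicity monitored by SRB total-protein staining in parallel cultures.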

[14] = read-out: Interleukin-8 (IL8), CXCL8 (gene 3576); assay: BSK_KF3CT_IL8: BioMAP Diversity Plus: KF3CT Assay for Interleukin-8 (IL8) Biomarker Activity (AID 2284254); settings: primary human keratinocytes with fibroblasts
Outline: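 ELISA detection of IL-8 from a human skin co-culture, keratinocytes with foreskin fibroblasts, at 24 h following chemical exposure, with gain of signal scored against DMSO controls.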

[15] = read-out: Macrophage Inflammatory Protein-1 Alpha (MIP1a), CCL3 (gene 6348); assay: BSK_IMphg_MIP1a: BioMAP Diversity Plus: IMphg Assay for Macrophage Inflammatory Protein-1 Alpha (MIP1a) Biomarker Activity (AID 2284255); settings: primary human endothelial cells with macrophages
Outline: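 Co-culture of human venular endothelial cells and macrophages exposed to compounds for 24 h; MIP-1a measured by ELISA relative to DMSO. Cytotoxicity assessed in parallel cultures by sulforhodamine B total-protein staining at 560 nm.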

[16] = read-out: Plasminogen activator inhibitor-1 (PAI1), SERPINE1 (gene 5054); assay: BSK_MyoF_PAI1: BioMAP Diversity Plus: MyoF Assay for Plasminogen activator inhibitor-1 (PAI1) Biomarker Activity (AID 2284256); settings: primary human lung fibroblasts
Outline: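 Activity reflects increased PAI-1, determined by ELISA and compared with DMSO, in human lung fibroblasts treated for 24 h.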

CD69, CD69 (gene 969) = assay: BSK_IMphg_CD69: BioMAP Diversity Plus: IMphg Assay for CD69 Biomarker Activity (AID 2284257); settings: primary human endothelial cells with macrophages
Outline: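 Human venular endothelial cells co-cultured with macrophages; CD69 quantified by ELISA 24 h after compound addition. Activity fitted in the positive direction relative to DMSO baseline; cytotoxicity tracked in parallel cultures via SRB total-protein staining.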

[17] = read-out: Eotaxin 3, CCL26 (gene 10344); assay: BSK_BF4T_Eotaxin3: BioMAP Diversity Plus: BF4T Assay for Eotaxin 3 Biomarker Activity (AID 2284258); settings: primary human bronchial epithelial cells with fibroblasts
Outline: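 Co-culture of human bronchial epithelial cells and dermal fibroblasts, exposed to chemicals for 24 h versus DMSO. Eotaxin-3 quantified by ELISA; cytotoxicity checked in parallel cultures by sulforhodamine B total-protein staining.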

[18] = read-out: Monocyte Chemoattractant Protein-1 (MCP1), CCL2 (gene 6347); assay: BSK_BF4T_MCP1: BioMAP Diversity Plus: BF4T Assay for Monocyte Chemoattractant Protein-1 (MCP1) Biomarker Activity (AID 2284259); settings: primary human bronchial epithelial cells with fibroblasts
Outline: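 Co-culture of bronchial epithelial cells and dermal fibroblasts dosed with chemical; MCP-1 measured by ELISA 24 h later. Activity fitted in positive direction versus DMSO; cytotoxicity checked by SRB staining in parallel cultures.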

[19] = CCTE_Mundy_HCI_hNP1_CellTiter: CCTE's Cell Titer-Glo 2 Assay in human neuroprogenitor cells for Viability, Mundy Lab (AID 2284241; active means hit-call score of the fitted dose curve at least 0.9, where 1 is the maximum)
Outline: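 Measures ATP content in human neural progenitors derived from WA09 embryonic cells. Read-out at 26.5 hours after dosing, with DMSO serving as the negative control and baseline.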

Measured: AC50

FC(F)(F)C(F)(F)C(F)(F)CC1CO1 (stereo not given)
inactive: [1] | [2] | [3] | [4] | [5] | [6] | [7] | [8] | [9] | [10] | [11] | [12] | [13] | [14] | [15] | [16] | CD69, CD69 (gene 969) | [17] | [18]
active: [11] 5.97 µM

O=S(=O)(O)CCC(F)(F)C(F)(F)C(F)(F)C(F)(F)F
active: [11] 0.931 µM
inactive: [1] | [2] | [3] | [4] | [5] | [6] | [7] | [8] | [9] | [10] | [11] | [12] | [14] | [15] | [16] | CD69, CD69 (gene 969) | [17] | [18]

C=C(C)C(=O)OCC(F)(F)C(F)(F)C(F)(F)C(F)F
inactive: [1] | [2] | [3] | [4] | [5] | [6] | [7] | [8] | [9] | [10] | [11] | [12] | [14] | [15] | [16] | CD69, CD69 (gene 969) | [17] | [18]
active: [3] 22.9 µM | [4] 14.4 µM | [11] 7.82 µM | [16] 0.222 µM

O=C(F)C1(F)C(F)(F)C(F)(F)C(F)(F)C(F)(F)C1(F)F
inactive: [1] | [2] | [19] | [3] | [4] | [5] | [6] | [7] | [8] | [9] | [10] | [11] | [12] | [13] | [14] | [15] | [16] | CD69, CD69 (gene 969) | [17] | [18]

C[Si](Cl)(Cl)CCC(F)(F)C(F)(F)C(F)(F)C(F)(F)C(F)(F)C(F)(F)F
inactive: [1] | [2] | [3] | [4] | [5] | [6] | [7] | [8] | [9] | [10] | [11] | [12] | [14] | [15] | [16] | CD69, CD69 (gene 969) | [17] | [18]
active: [11] 1.49 µM
